Assay results taken from PubChem BioAssay (NCI).
Compounds without any hit were thinned out: in the full panel of roughly 83,000, 20% have a hit.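 Method: cells in 96-well plates; compound added at one concentration; 48 h incubation; percent growth measured; values under 10 scored active.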 Unmarked numbers belong to inactive results. The source made the active and inactive calls.

What was measured:
Assay in all cases: NCI-60 one-dose screen, 48 h (100 = growth as untreated, 0 = no growth, -100 = all killed)
Details in all cases: 10 µM unless noted
SR leukemia = system: SR leukemia
RPMI-8226 leukemia = system: RPMI-8226 leukemia
OVCAR-8 ovarian = system: OVCAR-8 ovarian
OVCAR-5 ovarian = system: OVCAR-5 ovarian
OVCAR-4 ovarian = system: OVCAR-4 ovarian
SK-OV-3 ovarian = system: SK-OV-3 ovarian
IGROV1 ovarian = system: IGROV1 ovarian
OVCAR-3 ovarian = system: OVCAR-3 ovarian
HS 578T breast = system: HS 578T breast
NCI/ADR-RES ovarian = system: NCI/ADR-RES ovarian
T-47D breast = system: T-47D breast
BT-549 breast = system: BT-549 breast
MDA-MB-435 melanoma = system: MDA-MB-435 melanoma
SW-620 colon = system: SW-620 colon
MCF7 breast = system: MCF7 breast
HCC-2998 colon = system: HCC-2998 colon
KM12 colon = system: KM12 colon
HCT-116 colon = system: HCT-116 colon

Compound | growth (SR leukemia) | growth (RPMI-8226 leukemia) | growth (OVCAR-8 ovarian) | growth (OVCAR-5 ovarian) | growth (OVCAR-4 ovarian) | growth (SK-OV-3 ovarian) | growth (IGROV1 ovarian) | growth (OVCAR-3 ovarian) | growth (HS 578T breast) | growth (NCI/ADR-RES ovarian) | growth (T-47D breast) | growth (BT-549 breast) | growth (MDA-MB-435 melanoma) | growth (SW-620 colon) | growth (MCF7 breast) | growth (HCC-2998 colon) | growth (KM12 colon) | growth (HCT-116 colon)
O=C1c2cccnc2C(=O)c2c1c(C(=O)OCCCN1CCCCC1)c1ccccn21 | -15.8% (active) | -28.3% (active) | -32% (active) | -19.2% (active) | -61.8% (active) | -40.6% (active) | -5% (active) | 0.168% (active) | -16% (active) | -13.3% (active) | 24% | -24.1% (active) | -41.5% (active) | -60.1% (active) | -42% (active) | -35.7% (active) | -33.2% (active) | 
CCN(CC)CCCNCc1cc(-c2ccccc2)nc2cc(Cl)ccc12 | 13.6% | 3.47% (active) | 28.8% | 87.5% | 67.8% | 75.6% | 28.9% | 61.7% | 24.2% | 23.2% | -82.5% (active) | 40.1% | -39.7% (active) | -0.394% (active) | 23% | -29.1% (active) | 14.5% | 
CC[C@]12C=CCN3CC[C@@]4(c5ccc(OC)cc5N(C)[C@H]4[C@@](O)(C(=O)OC)[C@@H]1OC(=O)CCCN1CCOCC1)[C@@H]32 | 111% | 96.2% | 104% | 114% | 108% | 111% | 112% | 108% | 107% | 106% | 106% | 105% | 100% | 105% | 103% | 109% | 107% | 
COc1cc(/C=C/c2cc(/C=C/c3ccc(O)c(OC)c3)n(C(=O)Nc3ccc(F)cc3)n2)ccc1O | 2.53% (active) | 3.32% (active) | 0.475% (active) | 31.3% | 35.5% | -18.7% (active) | 17.4% | 3.89% (active) | 20% | 27.9% | 31.1% | -8.33% (active) | -2.32% (active) | 10.5% | 9.49% (active) | 6.92% (active) | 2.44% (active) | 
COc1ccccc1NC(=O)c1ccc(/C=C/C(=O)c2nccn2C)cc1 | -18.2% (active) | -35% (active) | 4.61% (active) | -80.9% (active) | -34.8% (active) | 15.8% | -56.5% (active) | -90.9% (active) | 35.5% | 5.75% (active) | -15.8% (active) | -63.5% (active) |  | -77.7% (active) | -45.6% (active) | -85.9% (active) | -73.9% (active) | -84.9% (active)
CCN1C(=S)N(CC)C2C1NC(=S)N2/N=C/C=C/c1ccccc1OC (stereo not given) | 15.2% | 24.6% | 12.5% | 27.2% | 44.2% | 35% | 19.5% | -48% (active) | 16.3% | -9.38% (active) | 59.4% | 13.5% |  | 23.8% | 17.9% | 11.6% | 15% | 13.6%
CCOC(=O)c1c(NC(=O)CSc2n[nH]c3nc4ccccc4n23)sc(CC)c1C | -28.6% (active) | 107% | 99.2% | 82% | 98.1% | 97.4% | 20.4% | 106% | 102% | 95.2% | 97.1% | 137% |  | 104% | 91.9% | 105% | 98.3% | 93.9%
O=C1CCC(C(=O)NN(c2ccccc2)c2ccccc2)N1 (stereo not given) | 19.7% | 17.8% | 103% | 99.2% | 103% | 96.6% | 105% | 95.4% | 95.8% | 111% | 103% | 30.2% | 93.8% | 100% | 98% | 110% | 87.3% | 
Cn1cc(-c2nonc2-c2c[nH]c3ccc(F)cc23)c2cc(Br)ccc21 | 27% | 46% | 40.5% | 58.7% | 43.8% | 64.4% | 64% | 60.3% | 63.2% | 42.1% | 14.8% | 65.9% | 51% | 64.5% | 32.2% | 40.1% | 29.4% | 
COc1ccc(C2=Nc3c(N)ncnc3NC(c3cccc(Nc4ccnc5cc(C(F)(F)F)ccc45)c3)C2)cc1 (stereo not given) | 5.09% (active) | 11.8% | 67.9% | 92.3% | 67.2% | 69.3% | 66.4% | 78.2% | 55.3% | 65.3% | 62% | 80.7% | 19.1% | 62.3% | 30.1% | 72.1% | 47.1% | 
CN(C)Cc1ccc(C(=O)Nc2ccc3ncnc(Nc4ccc(Oc5cccc(F)c5)c(Cl)c4)c3c2)cc1 | -18.1% (active) | -24.7% (active) | 14.2% | -28.7% (active) | -24.4% (active) | 19% | -50.7% (active) | -24.2% (active) | -11.7% (active) | 22.7% | 10% | 80.2% |  | -73.1% (active) | -62.1% (active) | -65.3% (active) |  | -39.7% (active)
COc1cc2oc(-c3cccc(NC(=O)c4ccc5c(c4)OCO5)c3)cc(=O)c2c(OC)c1OC | 11.5% | -53.7% (active) | 46.3% | 93.9% | 58.1% | 98.1% | 47% | 53% | 45.2% | 57.6% | 26.3% | 41.4% | 53.3% | 64% | 43.6% | 53.1% | 51.3% | 
COc1ccc(C(O)c2cc3c(N)c(C(=O)Nc4cccc(Cl)c4)sc3nc2C)cc1 (stereo not given) | 13.2% | 15.8% | 13.5% | 28.5% | 50.7% | 19% | 24.5% | 7.47% (active) | -8.06% (active) | 13.2% | 42.2% | 38.3% |  | 27.1% | 15.1% | -19.9% (active) |  | 10.3%
CCCCCn1sc(=O)n(Cc2ccc(CNC(=O)OCc3ccc4c(Cl)cc(Cl)c(O)c4n3)cc2)c1=O | 64.3% | 60.6% | 42.3% | 90% | 66.4% | 96% | 53.5% | 69.8% | 70.9% | 9.85% (active) | 60.8% |  | 68% | 58.4% | 69.5% | 95.2% | 57.5% | 44.6%
COc1ccc2nc(Cl)c(/C=C/C(=O)c3ccc(NC(=O)CSc4nnc(-c5ccc(Cl)c(Cl)c5)n4-c4ccccc4)cc3)cc2c1 | 98.6% | 62% | 92.1% | 102% | 103% | 91.4% | 76.3% | 105% | 89.3% | 102% | 83.5% |  | 95.6% | 92.3% | 82.5% | 105% | 98.4% | 68.6%
COc1cc(C#Cc2ccc(=O)oc2C#Cc2ccccc2)cc(OC)c1OC | 3.75% (active) | 49.2% | 89.4% | 75.8% | 96.9% | 101% | 67.4% | 29.9% | 84.8% | 89.7% | 27.6% | 57.6% |  | 8.07% (active) | 44.6% | 29.1% | 82.7% | -32.2% (active)
